This is a sample that favours compounds with a hit; in the whole collection about 18% have one here.
TDP1 cell noCPT: qHTS for Inhibitors of human tyrosyl-DNA phosphodiesterase 1 (TDP1): qHTS in cells in absence of CPT | DT40 Tdp1-/- hTDP1 cells, no CPT, ATP luminescence, 48 h | 15% of 420,000 active | Potency, µM (highest dose often 46.2 µM), for the others: top-dose activity change, negative = growth inhibition, actives largely listed as inhibitors; further: potency means the concentration at half of the fitted maximal effect; nearly all actives have a fitted effect of over 55% in size
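No-CPT arm: Tdp1-/-;hTDP1 DT40 cells (400/well) plus compounds, incubated ≥48 hr at 37 °C. Readout CellTiter-Glo luminescence.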
CtBP-E1A inh: qHTS Assay for Inhibitors of the CtBP/E1A Interaction; CtBP / adenovirus E1A interaction (AlphaScreen); 0.49% of 340,000 active; AID 651724, 2012; activity change, % (no concentration beside the values); AlphaScreen GST-E1A/His-CtBP binding, 1536-well; active compounds read low; in the data active means activity change below about -65%; inconclusive means mostly about -30% to -63%
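Homogeneous bead-based format: GST-tagged E1A captured on glutathione donor beads, His-tagged CtBP on nickel acceptor beads; compounds precede bead addition by 2 h at 37 °C.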
IL1B secr inh: qHTS for Inhibitors of Inflammasome Signaling: IL-1-beta AlphaLISA Primary Screen; 4.7% of 360,000 active; AID 743279, 2014; activity change, % at 57.5 µM; THP-1 LPS/ATP IL-1B secretion, AlphaLISA, 16 h; active compounds read low; in the data active means activity change below about -50%; inconclusive means mostly about -30% to -49%
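Secreted IL-1B measured by AlphaLISA bead assay after 16 h compound exposure of THP-1 cells; compounds (final up to 57.5 uM) added 1 h before LPS (250 ng/mL) and ATP (1.25 mM) stimulation; lower signal means less secretion.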
Six1-Eya2 blk: qHTS Assay for Inhibitors of the Six1/Eya2 Interaction. AlphaScreen GST-Six1/His-Eya2 binding, biochemical; active compounds read low. activity change, % (concentration not given with the values). 0.56% of 360,000 active. AID 651725, 2012; in the data active means activity change below about -65%; inconclusive means mostly about -30% to -63%
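AlphaScreen with GST-Six1 and His-Eya2 (5X mix: 250 nM and 500 nM), glutathione donor and nickel acceptor beads; buffer 50 mM Tris pH 8.0, 300 mM NaCl, 1 mM TCEP; 1 h at 37 C in the dark.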
TDP1 inh: qHTS Assay for Inhibitors of Tyrosyl-DNA Phosphodiesterase (TDP1) | Tyrosyl-DNA phosphodiesterase 1 (Homo sapiens), Q9NUW8 | recombinant TDP1, AlphaScreen DNA substrate cleavage | Potency, µM (titrated, usually from 130 µM), for inactives: at the highest dose activity change, negative = inhibition, usual class: inhibitors | 0.28% of 350,000 active | AID 485290, 2010; further: potency means the concentration at half of the fitted maximal effect; nearly all actives have a fitted effect of over 40% in size
Target sequence (Q9NUW8 whole entry, looked up): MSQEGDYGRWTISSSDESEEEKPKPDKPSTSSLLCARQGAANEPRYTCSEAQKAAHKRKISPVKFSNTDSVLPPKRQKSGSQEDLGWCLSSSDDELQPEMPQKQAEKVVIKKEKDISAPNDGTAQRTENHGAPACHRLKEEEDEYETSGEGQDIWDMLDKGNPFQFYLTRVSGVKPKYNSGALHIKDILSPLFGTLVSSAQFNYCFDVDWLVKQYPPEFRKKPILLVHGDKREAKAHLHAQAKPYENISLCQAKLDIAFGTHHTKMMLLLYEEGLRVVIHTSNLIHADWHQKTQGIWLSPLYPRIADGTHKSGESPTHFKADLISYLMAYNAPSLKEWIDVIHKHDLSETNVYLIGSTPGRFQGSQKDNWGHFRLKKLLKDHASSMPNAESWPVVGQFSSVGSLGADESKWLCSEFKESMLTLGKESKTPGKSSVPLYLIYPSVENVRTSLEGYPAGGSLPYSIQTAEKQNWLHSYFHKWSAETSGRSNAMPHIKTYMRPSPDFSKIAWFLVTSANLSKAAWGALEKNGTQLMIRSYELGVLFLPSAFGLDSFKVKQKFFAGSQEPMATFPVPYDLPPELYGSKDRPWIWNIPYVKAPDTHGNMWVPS
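Enzyme-compound mixtures sat 15 min at room temperature, followed by a 5 min reaction with 15 nM final substrate and 10 min with AlphaScreen beads. Recombinant human Tdp1 was used at 1 nM final.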
DT40 TDP1 CPT: qHTS for Inhibitors of human tyrosyl-DNA phosphodiesterase 1 (TDP1): qHTS in cells in presence of CPT | chicken DT40 Tdp1-/-;hTDP1 cells + 20 nM CPT, ATP luminescence, 48 h | Potency, µM (top dose mostly 46.2 µM), for inactives: at the top dose activity change, negative = growth inhibition, actives largely listed as inhibitors | 12% of 420,000 active; further: potency means the concentration at half of the fitted maximal effect; nearly all actives have a fitted effect of over 55% in size
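Chicken DT40 Tdp1-/- cells stably complemented with human TDP1 were seeded at 400 cells/well in medium containing 20 nM camptothecin, exposed to pin-transferred compounds, and grown at 37 °C for at least 48 hr. Viability was read as ATP luminescence.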
* marks the source's active call; other numbers are inactive results; [ ] = remark or other dose. Unless noted, the call rests on the fitted dose curve; in most records, active means well fitted curve in the direction sought with a large enough effect; inconclusive means small, poorly fitted or top-dose-only effect, or another doubt; inactive means no such curve, though single readings can be large; an effect the other way counts as inactive or inconclusive. On the % scale 0 is the no-effect control and ±100 the full control effect.

What do the screens show for `COc1ccccc1NC(=O)CSC1=Nc2ccccc2C2=NC(CCC(=O)NCc3ccco3)C(=O)N12` (stereo not given)?
TDP1 cell noCPT: 16µM*; TDP1 inh: 4%; DT40 TDP1 CPT: 15µM*

How did COc1cccc(Nc2ccc3cc(S(=O)(=O)N4CCC(C)CC4)ccc3n2)c1 do in these assays?
TDP1 cell noCPT: 15µM*; TDP1 inh: -3%; DT40 TDP1 CPT: inconclusive

How did COc1ccc(OC)c(NC(=O)CCc2c(C)nn(-c3ccc(N4CCCC4)nn3)c2C)c1 do in these assays?
TDP1 cell noCPT: 15µM*; TDP1 inh: 6%; DT40 TDP1 CPT: 21µM*

How did Cc1ccc(-c2nc(N)sc2-c2ccc(C)cc2)cc1 do in these assays?
TDP1 cell noCPT: 16µM*; CtBP-E1A inh: -9; IL1B secr inh: -25; Six1-Eya2 blk: -2; TDP1 inh: 5%; DT40 TDP1 CPT: inconclusive

How did Cc1ccc(C(=O)Nc2ccccc2C(=O)NCc2ccco2)cc1S(=O)(=O)N1CCCCC1 do in these assays?
TDP1 cell noCPT: 16µM*; CtBP-E1A inh: -8; IL1B secr inh: 2; Six1-Eya2 blk: -6; TDP1 inh: 0%; DT40 TDP1 CPT: inconclusive

How did CCCNS(=O)(=O)c1cccc(C(=O)OCc2cc(=O)oc3cc(OC)ccc23)c1 do in these assays?
TDP1 cell noCPT: 1µM*; CtBP-E1A inh: -2; IL1B secr inh: 31; Six1-Eya2 blk: -18; TDP1 inh: 3%; DT40 TDP1 CPT: 1µM*

What do the screens show for `COc1ccc(/C(C)=N/NC(=O)CNC(=O)c2cccs2)cc1OC`?
TDP1 cell noCPT: -24%; IL1B secr inh: -5; Six1-Eya2 blk: 1; TDP1 inh: 0%; DT40 TDP1 CPT: 1%

What do the screens show for `CCCCCCN(C(=O)CCCCCN1C(=O)NC(c2ccc(-c3ccccc3)cc2)C(C(=O)OCc2ccccc2)=C1C)C(C(=O)NCCCC)C1CCCCC1` (stereo not given)?
TDP1 inh: 2%

What do the screens show for `Cn1cc([N+](=O)[O-])c(C(=O)N/N=C/c2ccncc2)n1`?
TDP1 cell noCPT: 14%; CtBP-E1A inh: 5; IL1B secr inh: 5; Six1-Eya2 blk: 3; TDP1 inh: 1%; DT40 TDP1 CPT: 4%

Results for Clc1ccccc1N1CCN(c2ncnc3nc[nH]c23)CC1 ?
TDP1 cell noCPT: -15%; CtBP-E1A inh: 6; IL1B secr inh: 17; Six1-Eya2 blk: 1; TDP1 inh: 3%; DT40 TDP1 CPT: -22%

Results for Clc1cccc(C2=NOC(c3nnc(-c4ccccc4)o3)C2)c1 (stereo not given) ?
TDP1 cell noCPT: -29%; CtBP-E1A inh: 5; IL1B secr inh: -1; Six1-Eya2 blk: 9; TDP1 inh: 1%; DT40 TDP1 CPT: -20%

Results for CCn1c(CNC(=O)c2ccc(OC)cc2)nnc1SCC(=O)Nc1ccc(OC)cc1 ?
TDP1 cell noCPT: -9%; TDP1 inh: -6%; DT40 TDP1 CPT: -3%

How did N#Cc1cnc(=S)n(-c2cc(C(F)(F)F)cc(C(F)(F)F)c2)c1N do in these assays?
TDP1 cell noCPT: inconclusive; CtBP-E1A inh: 0; IL1B secr inh: 9; Six1-Eya2 blk: 1; DT40 TDP1 CPT: inconclusive

What do the screens show for `CCOC(=O)c1cnc2c(Cl)cc(Cl)cc2c1NCCCN1CCOCC1`?
TDP1 cell noCPT: inconclusive; IL1B secr inh: -10; Six1-Eya2 blk: 2; DT40 TDP1 CPT: -28%

How did COCCNc1nc2cc(-c3cccc(Cl)c3)sc2c(=O)n1C do in these assays?
TDP1 cell noCPT: inconclusive; CtBP-E1A inh: 2; IL1B secr inh: 14; Six1-Eya2 blk: 6; DT40 TDP1 CPT: inconclusive

What do the screens show for `CC1=C(CO)C(=O)OC([C@@H](C)C2CC[C@H]3C4C[C@H]5O[C@]56[C@@H](O)C=CC(=O)[C@]6(C)C4CC[C@]23C)C1` (stereo not given in full)?
TDP1 cell noCPT: 1.3µM*; CtBP-E1A inh: 4; IL1B secr inh: -107*; Six1-Eya2 blk: -3; DT40 TDP1 CPT: 1.5µM*

Results for O=C(Cc1ccccc1)N/N=C/c1cc2c(cc1Cl)OCO2 ?
TDP1 cell noCPT: 29µM*; CtBP-E1A inh: -5; IL1B secr inh: 6; Six1-Eya2 blk: -12; TDP1 inh: 3%; DT40 TDP1 CPT: inconclusive

How did CCOC(=O)c1[nH]c(C)c(CCC(=O)N2CCN(c3cc(C)ccc3C)CC2)c1C do in these assays?
TDP1 cell noCPT: 23µM*; TDP1 inh: 8%; DT40 TDP1 CPT: inconclusive

How did CCCCC1=CC2=CC(=O)C(C)(OC(=O)CC)C(=O)C2=CN1Cc1ccc(OC)cc1 (stereo not given) do in these assays?
TDP1 cell noCPT: 13µM*; CtBP-E1A inh: -4; IL1B secr inh: 40; Six1-Eya2 blk: -4; TDP1 inh: 13%[12.3 µM]; DT40 TDP1 CPT: 26µM*

What do the screens show for `COc1ccc(CNC(=O)O[C@@H]2C[C@H]3C(=O)N(c4ccccc4)C(=O)[C@H]3[C@@]3(CN(S(=O)(=O)c4ccc(C)cc4)C[C@H]3C)[C@@H]2O)cc1OC`?
TDP1 cell noCPT: 26µM*; CtBP-E1A inh: -5; IL1B secr inh: -64*; Six1-Eya2 blk: -9; DT40 TDP1 CPT: inconclusive

What do the screens show for `Cc1ccc(NC(=O)Nc2ccc(Cl)cc2)c(Br)c1`?
TDP1 cell noCPT: 23µM*; CtBP-E1A inh: -2; IL1B secr inh: -21; Six1-Eya2 blk: -7; TDP1 inh: 1%; DT40 TDP1 CPT: inconclusive

What do the screens show for `CNS(=O)(=O)c1cn(CC(=O)Nc2ccc(C)c(N(C)C)c2)cc1S(=O)(=O)NC`?
TDP1 cell noCPT: -6%; TDP1 inh: 3%; DT40 TDP1 CPT: -22%

What do the screens show for `CC1=C(C(=O)N2CCCCCC2)CC(CC(=O)NC2CCCCC2)C(=O)N1CCC1=CCCCC1` (stereo not given)?
TDP1 cell noCPT: inconclusive; CtBP-E1A inh: 1; IL1B secr inh: -27; Six1-Eya2 blk: 4; DT40 TDP1 CPT: 13µM*

Source: PubChem BioAssay (National Center for Advancing Translational Sciences (NCATS))
